Molecules are shown by their SMILES. For some assays here: Results with a measured potency or affinity are listed apart.

Holding throughout (set-up): scale not given: direction of the effect not stated beside the values
Experiment [1] deals with Protein translocase subunit SecA (Escherichia coli (strain K12)) (UniProt P10408). Description: Assay to Identify E. coli SecA ATPase Inhibitors. The conditions noted are these: 30 µM. The format is functional.
For experiment [2], the target named is T1, Ubiquitin-activating enzyme e1, putative (Leishmania donovani (strain BPK282A1)) (UniProt E9BSI1).
T1 sequence (whole entry): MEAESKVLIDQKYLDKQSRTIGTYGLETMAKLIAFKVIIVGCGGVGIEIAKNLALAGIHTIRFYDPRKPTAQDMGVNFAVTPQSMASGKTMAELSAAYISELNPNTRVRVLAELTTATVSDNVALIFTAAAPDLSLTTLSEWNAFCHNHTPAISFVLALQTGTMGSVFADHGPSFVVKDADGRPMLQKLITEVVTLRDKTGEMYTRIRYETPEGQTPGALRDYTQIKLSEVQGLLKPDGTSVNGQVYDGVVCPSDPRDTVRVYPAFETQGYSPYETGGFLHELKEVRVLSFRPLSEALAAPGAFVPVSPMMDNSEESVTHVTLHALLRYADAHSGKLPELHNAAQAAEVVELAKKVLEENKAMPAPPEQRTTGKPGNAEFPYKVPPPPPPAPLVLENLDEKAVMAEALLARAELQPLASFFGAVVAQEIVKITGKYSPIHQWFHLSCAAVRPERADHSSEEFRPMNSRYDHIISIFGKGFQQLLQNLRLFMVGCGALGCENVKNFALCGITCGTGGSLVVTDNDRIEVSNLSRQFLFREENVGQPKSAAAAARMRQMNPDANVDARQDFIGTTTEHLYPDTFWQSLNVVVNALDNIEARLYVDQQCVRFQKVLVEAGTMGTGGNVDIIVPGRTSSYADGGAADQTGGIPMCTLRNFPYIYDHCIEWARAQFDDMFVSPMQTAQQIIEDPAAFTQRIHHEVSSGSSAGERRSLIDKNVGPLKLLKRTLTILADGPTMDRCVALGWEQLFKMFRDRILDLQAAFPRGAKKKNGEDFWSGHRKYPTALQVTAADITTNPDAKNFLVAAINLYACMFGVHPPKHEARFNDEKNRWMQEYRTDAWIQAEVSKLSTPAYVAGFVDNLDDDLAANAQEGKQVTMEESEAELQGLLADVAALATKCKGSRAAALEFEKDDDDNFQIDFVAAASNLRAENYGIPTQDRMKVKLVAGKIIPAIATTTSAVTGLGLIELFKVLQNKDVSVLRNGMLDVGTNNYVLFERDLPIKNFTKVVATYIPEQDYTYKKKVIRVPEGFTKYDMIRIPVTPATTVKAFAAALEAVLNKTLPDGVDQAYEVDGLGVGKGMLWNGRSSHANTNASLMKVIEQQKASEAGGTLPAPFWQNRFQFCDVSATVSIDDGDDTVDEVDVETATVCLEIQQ
Kind of experiment: Leishmania donovani Ubiquitin Activating Enzyme (LdE1). The format is functional. The conditions noted are these: 30 µM.

The target in experiment [3] is AMP-activated protein kinase, AMPK (Homo sapiens) (UniProt P54646+O43741+P54619+Q9UGJ0+Q9Y478+Q13131+Q9UGI9). Description: AMP-dependent Kinase enzyme assay. An in vitro enzyme assay that detects ADP turnover that is directly proportional to AMPK activity. This uses naive AMPK that is activated during the assay with MK-8722. The format is functional. The conditions noted are these: 30 µM.

Experiment [4] concerns the target Sialic acid-binding Ig-like lectin 9 (Homo sapiens) (UniProt Q9Y336). Kind of experiment: Hs-Siglec9 ALPHAscreen SOP 20170721. The conditions noted are these: 10 µM.
A further experiment has as its system Trypanosoma cruzi. Kind of experiment: Trypanosoma cruzi phosphomannomutase and mannose-1-phosphate guanylyltransferase assay. The experiment is classed as functional. The conditions noted are these: 10 µM.
Experiment [5] has as its target T2, Arginase-2, mitochondrial (Homo sapiens) (UniProt P78540).
T2 sequence (whole entry): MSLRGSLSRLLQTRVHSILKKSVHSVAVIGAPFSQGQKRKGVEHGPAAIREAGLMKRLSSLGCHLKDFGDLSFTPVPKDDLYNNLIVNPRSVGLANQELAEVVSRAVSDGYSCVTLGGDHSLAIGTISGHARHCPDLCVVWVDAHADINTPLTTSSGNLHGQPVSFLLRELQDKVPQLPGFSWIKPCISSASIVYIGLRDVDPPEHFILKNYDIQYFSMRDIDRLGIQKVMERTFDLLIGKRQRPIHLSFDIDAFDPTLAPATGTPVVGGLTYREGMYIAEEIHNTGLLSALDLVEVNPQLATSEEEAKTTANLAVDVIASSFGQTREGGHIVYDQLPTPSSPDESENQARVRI
Description: in vitro enzyme assay to detect the production of urea directly proportional to the activity of Arginase II. Note: in the data most compounds retested in dose-response had high values. The format is functional. The conditions noted are these: 33.3 µM.

In experiment [6] the target is T3, Proteasome subunit beta (Trypanosoma cruzi) (UniProt O96673).
T3 sequence (whole entry): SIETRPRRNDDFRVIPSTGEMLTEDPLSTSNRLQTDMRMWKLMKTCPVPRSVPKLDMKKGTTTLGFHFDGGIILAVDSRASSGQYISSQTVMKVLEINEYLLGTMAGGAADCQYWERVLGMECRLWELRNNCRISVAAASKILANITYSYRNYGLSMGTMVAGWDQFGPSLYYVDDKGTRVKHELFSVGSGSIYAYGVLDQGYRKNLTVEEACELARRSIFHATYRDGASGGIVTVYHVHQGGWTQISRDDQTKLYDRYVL
Kind of experiment: Trypanosoma cruzi proteasome chymotrypsin-like activity (TcProtChymo) assay. Note: in the data most compounds retested in dose-response had high values. The format is functional. The conditions noted are these: 9.37 µM.

A further experiment is filed under the species Homo sapiens. Description: To identify inhibition of the IFN signalling (Jak-Stat) pathway via expression of an eGFP reporter gene under the control of an IFN-stimulated response element (ISRE) containing MxA promoter. The format is functional. The conditions noted are these: 30 µM. Background: A reporter such as luciferase makes a cellular process visible.

The target of experiment [7] is T4, Tyrosyl-tRNA synthetase, putative (Trypanosoma cruzi (strain CL Brener)) (UniProt Q4DSP6).
T4 sequence (whole entry): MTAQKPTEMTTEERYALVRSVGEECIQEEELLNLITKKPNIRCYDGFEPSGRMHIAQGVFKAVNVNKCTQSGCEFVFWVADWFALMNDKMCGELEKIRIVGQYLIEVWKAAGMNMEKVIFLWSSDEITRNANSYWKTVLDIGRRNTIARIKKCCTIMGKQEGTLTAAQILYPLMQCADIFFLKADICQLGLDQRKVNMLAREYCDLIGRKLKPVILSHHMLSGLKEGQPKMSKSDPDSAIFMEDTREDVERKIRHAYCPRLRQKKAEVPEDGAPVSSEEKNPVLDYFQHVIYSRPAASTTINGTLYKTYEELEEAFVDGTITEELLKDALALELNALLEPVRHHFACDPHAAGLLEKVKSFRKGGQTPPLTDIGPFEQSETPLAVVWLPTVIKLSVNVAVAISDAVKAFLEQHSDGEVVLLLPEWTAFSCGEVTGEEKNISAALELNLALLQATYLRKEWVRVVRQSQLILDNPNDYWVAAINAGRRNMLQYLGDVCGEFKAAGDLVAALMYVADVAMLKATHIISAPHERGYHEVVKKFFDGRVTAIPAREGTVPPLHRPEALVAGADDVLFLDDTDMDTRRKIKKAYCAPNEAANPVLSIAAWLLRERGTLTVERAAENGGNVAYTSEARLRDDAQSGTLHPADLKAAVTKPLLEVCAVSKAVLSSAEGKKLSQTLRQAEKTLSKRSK
Kind of experiment: Trypanosoma cruzi tyrosyl tRNA synthetase (TcYRS) _High Tyrosine SOP. Note: in the data most compounds retested in dose-response had high values. The conditions noted are these: 30 µM. The format is functional.

Experiment [8] deals with T4, Tyrosyl-tRNA synthetase, putative (Trypanosoma cruzi (strain CL Brener)). Description: Trypanosoma cruzi tyrosyl tRNA synthetase (TcYRS) SOP. The experiment is classed as functional. The conditions noted are these: 30 µM.
The target in experiment [9] is Chromo domain-containing protein 1 (Saccharomyces cerevisiae (strain ATCC 204508 / S288c) (Baker's yeast)) (UniProt P32657). Kind of experiment: ScCHD-1 Enzyme Inhibition Assay. Note: in the data most compounds retested in dose-response had high values. The format is functional. The conditions noted are these: 30 µM.
Chromo domain-containing protein 1 (Saccharomyces cerevisiae (strain ATCC 204508 / S288c) (Baker's yeast)), sequence (P32657 whole entry, the tested form may be a part): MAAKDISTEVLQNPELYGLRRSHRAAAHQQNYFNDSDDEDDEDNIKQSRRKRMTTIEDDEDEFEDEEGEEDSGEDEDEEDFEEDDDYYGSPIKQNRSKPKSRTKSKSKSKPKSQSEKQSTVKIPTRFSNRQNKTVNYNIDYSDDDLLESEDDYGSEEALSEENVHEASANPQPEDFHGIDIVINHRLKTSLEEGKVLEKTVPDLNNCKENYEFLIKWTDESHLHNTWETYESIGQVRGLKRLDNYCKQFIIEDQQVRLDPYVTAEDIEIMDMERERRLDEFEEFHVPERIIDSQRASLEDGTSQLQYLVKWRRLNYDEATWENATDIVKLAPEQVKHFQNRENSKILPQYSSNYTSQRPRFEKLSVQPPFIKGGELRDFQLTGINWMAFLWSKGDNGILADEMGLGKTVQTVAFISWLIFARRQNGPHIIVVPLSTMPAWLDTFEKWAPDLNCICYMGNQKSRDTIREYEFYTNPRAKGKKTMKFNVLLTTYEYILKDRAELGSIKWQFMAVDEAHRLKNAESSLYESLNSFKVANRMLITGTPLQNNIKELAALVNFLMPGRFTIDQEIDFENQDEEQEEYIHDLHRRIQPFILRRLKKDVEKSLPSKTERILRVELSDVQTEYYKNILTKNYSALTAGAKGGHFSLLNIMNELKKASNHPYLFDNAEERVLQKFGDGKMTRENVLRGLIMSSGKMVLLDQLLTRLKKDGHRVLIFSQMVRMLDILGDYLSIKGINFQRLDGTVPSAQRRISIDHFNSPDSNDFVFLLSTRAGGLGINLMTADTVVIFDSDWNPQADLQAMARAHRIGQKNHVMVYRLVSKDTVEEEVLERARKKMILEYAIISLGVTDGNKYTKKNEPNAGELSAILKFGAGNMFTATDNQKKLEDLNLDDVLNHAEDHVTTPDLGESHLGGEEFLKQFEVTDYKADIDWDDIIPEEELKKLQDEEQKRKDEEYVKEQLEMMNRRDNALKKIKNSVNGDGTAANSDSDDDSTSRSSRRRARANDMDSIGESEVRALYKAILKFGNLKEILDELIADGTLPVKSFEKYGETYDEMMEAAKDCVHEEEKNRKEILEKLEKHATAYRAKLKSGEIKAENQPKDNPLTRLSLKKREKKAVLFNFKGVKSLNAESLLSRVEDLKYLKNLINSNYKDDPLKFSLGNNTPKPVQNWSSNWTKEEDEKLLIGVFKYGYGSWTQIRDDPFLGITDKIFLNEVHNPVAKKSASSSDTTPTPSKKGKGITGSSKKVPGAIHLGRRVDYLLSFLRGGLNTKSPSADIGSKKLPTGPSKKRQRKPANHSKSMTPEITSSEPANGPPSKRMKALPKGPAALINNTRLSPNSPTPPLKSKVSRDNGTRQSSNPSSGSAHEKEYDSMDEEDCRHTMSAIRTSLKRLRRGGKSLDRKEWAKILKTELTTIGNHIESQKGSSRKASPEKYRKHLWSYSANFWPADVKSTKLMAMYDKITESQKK

Sialic acid-binding Ig-like lectin 9 (Homo sapiens), sequence (Q9Y336 whole entry): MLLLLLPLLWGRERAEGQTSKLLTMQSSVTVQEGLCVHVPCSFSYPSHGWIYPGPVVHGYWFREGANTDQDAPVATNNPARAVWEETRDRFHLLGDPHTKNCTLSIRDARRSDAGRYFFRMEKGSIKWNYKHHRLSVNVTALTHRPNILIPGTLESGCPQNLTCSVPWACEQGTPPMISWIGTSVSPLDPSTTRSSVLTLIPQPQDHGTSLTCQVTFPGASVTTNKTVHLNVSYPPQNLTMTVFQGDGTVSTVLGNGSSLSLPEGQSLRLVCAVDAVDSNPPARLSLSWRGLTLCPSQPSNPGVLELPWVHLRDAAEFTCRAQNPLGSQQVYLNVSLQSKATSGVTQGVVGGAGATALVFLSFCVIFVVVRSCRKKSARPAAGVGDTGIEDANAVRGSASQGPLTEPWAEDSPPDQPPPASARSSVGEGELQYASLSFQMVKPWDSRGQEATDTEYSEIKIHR
Protein translocase subunit SecA (Escherichia coli (strain K12)), sequence (P10408 whole entry): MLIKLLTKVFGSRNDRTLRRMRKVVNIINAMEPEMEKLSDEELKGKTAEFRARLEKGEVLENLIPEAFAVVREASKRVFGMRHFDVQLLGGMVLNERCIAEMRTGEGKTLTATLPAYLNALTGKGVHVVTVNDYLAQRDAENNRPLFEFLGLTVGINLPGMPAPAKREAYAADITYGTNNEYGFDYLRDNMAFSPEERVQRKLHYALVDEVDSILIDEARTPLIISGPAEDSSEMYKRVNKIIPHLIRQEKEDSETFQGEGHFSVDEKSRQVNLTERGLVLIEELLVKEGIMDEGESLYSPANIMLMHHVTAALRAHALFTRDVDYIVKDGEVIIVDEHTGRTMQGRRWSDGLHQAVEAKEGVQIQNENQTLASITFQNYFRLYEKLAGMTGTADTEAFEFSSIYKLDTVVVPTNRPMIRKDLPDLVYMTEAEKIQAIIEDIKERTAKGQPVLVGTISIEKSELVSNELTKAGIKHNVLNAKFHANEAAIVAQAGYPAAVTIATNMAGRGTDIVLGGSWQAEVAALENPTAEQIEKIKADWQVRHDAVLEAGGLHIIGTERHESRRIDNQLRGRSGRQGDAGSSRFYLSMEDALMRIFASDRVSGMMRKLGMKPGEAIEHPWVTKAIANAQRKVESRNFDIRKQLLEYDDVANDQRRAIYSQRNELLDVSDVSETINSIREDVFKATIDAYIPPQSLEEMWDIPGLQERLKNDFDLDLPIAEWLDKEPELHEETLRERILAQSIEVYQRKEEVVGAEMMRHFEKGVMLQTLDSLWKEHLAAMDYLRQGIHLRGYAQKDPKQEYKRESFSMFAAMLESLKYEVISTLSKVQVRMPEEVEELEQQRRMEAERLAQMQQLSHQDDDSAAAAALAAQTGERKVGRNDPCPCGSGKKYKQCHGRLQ

On to `CC(C)OCCOCc1cccc(NC(=O)NCc2ccncc2)c1`, for which the Percent Effect in experiment [1] is 2.27%; in [2], 13%; in experiment [3], -7.84%; in experiment [4] it was -0.138%; in the experiment on Trypanosoma cruzi it was -0.295%; in experiment [5], -11%. The Percent Effect in experiment [6] is 11.5%; in the experiment filed under Homo sapiens it was 30.4%; in experiment [7], 6.45%; in [8], 13.6%; in experiment [9], -2.65%.
As for `Cc1cncc(C(=O)N2CCCCC2c2nc(C)cs2)c1` (stereo not given), the Percent Effect in experiment [1] is -4.34%; in experiment [2], -36.4%; in experiment [3], -2.13%; in [4], 4.39%; in the experiment with Trypanosoma cruzi, 8.99%; in experiment [5], 3.92%. In addition, the Percent Effect is 9.29% in experiment [6]; 16.2% in the experiment listed under Homo sapiens; 9.71% in experiment [7]; 21.9% in experiment [8]; -10.7% in experiment [9].
For the compound `O=C([C@H]1COC[C@H]2CN(Cc3ccco3)C[C@H]21)N1CCCO1`, the Percent Effect in experiment [1] is -7.92%; in experiment [2], 18.7%; in [3], -1.75%; in [4], 0.139%; with Trypanosoma cruzi, 4.63%; in experiment [5] it was -47.9%. For the same compound, the Percent Effect was 4.62% in experiment [6]; -0.652% in the experiment filed under Homo sapiens; 6.25% in experiment [7]; 15% in [8]; -6.91% in experiment [9].
With `NC(=O)c1cc(C2CCCN(C(=O)CCc3cscn3)C2)n[nH]1` (stereo not given), the Percent Effect in experiment [1] was -1.95%; in experiment [2] it was 0%; in experiment [3], 9.04%; in experiment [4], 3.83%; in the experiment with Trypanosoma cruzi, 1.69%; in experiment [5] it was -0.356%. The Percent Effect in experiment [6] is 1.86%; in the experiment filed under Homo sapiens, 8.48%; in [7] it was 2.91%; in [8] it was 2.44%; in experiment [9], -5.18%.
Regarding `O=C(CNC(=O)N1CCc2c([nH]c3ccc(Cl)cc23)C1)N1CCOCC1`, the Percent Effect in experiment [1] was -8.87%; in [2] it was -4%; in experiment [3], 11.7%; in [4], -3.55%; in the experiment with Trypanosoma cruzi, -2.55%; in [5], -20.2%. The Percent Effect in experiment [6] was 10.5%; in the experiment filed under Homo sapiens it was 7.25%; in experiment [7], -3.17%; in experiment [8], -5.13%; in experiment [9] it was -12.6%.
Turning to `Oc1cc(CCC2CCCCN2)cc(-c2ccncc2)c1` (stereo not given), the Percent Effect was -5.49% in [1]; 0% in experiment [2]; -8.16% in experiment [3]; 0.305% in experiment [4]; -3.92% with Trypanosoma cruzi; 0.909% in experiment [5]. Moreover, the Percent Effect in experiment [6] was 20.1%; in the experiment filed under Homo sapiens, 1.09%; in experiment [7], 2.15%; in experiment [8], 7.5%; in experiment [9], -3.03%.
Turning to `CCN(CC(=O)NC)S(=O)(=O)N1CCCCCC1`, the Percent Effect in experiment [1] is -5.53%; in experiment [2], 10.8%; in [3], -3.76%; in [4], 4.7%; in the experiment with Trypanosoma cruzi, -0.489%; in experiment [5] it was 3.72%. Also, the Percent Effect in experiment [6] is 6.61%; in the experiment listed under Homo sapiens, 8.47%; in experiment [7] it was 4.3%; in experiment [8], 13.6%; in experiment [9], -2.62%.
For `Cc1cccc(NC(=O)Cn2ncc(SCC(N)=O)c(Cl)c2=O)c1C`, the Percent Effect in experiment [1] was -3.9%; in [2] it was 5.48%; in experiment [3] it was 4.95%; in experiment [4], -15.5%; in the experiment on Trypanosoma cruzi, -4.31%; in experiment [5], 3.18%. The Percent Effect in experiment [6] came out at 22.5%; in the experiment filed under Homo sapiens, 17.6%; in experiment [7], 5.38%; in [8], 5%; in [9], 79.5%.
Turning to `Cc1nc(NCCc2ccc(Cl)cc2)cc(C(=O)N2CCOCC2)n1`, the Percent Effect in [1] was 0.862%; in experiment [2], 5.2%; in experiment [3], -3.84%; in experiment [4] it was 11.5%; in the experiment with Trypanosoma cruzi, 3.64%; in experiment [5], -44.1%. In addition, the Percent Effect in [6] was 9.98%; in the experiment filed under Homo sapiens, 23.7%; in experiment [7], 7.53%; in experiment [8], 16.1%; in experiment [9] it was -2.1%.
On to `CCS(=O)(=O)N1Cc2nccn2CC(Cn2nc(C)nc2C)C1` (stereo not given), for which the Percent Effect was -2.08% in experiment [1]; 13.5% in experiment [2]; -5.79% in experiment [3]; 32.6% in experiment [4]; 4.2% with Trypanosoma cruzi; 19.6% in experiment [5]. Besides, the Percent Effect was 16.9% in [6]; -17.4% in the experiment filed under Homo sapiens; 5.38% in [7]; 18.5% in experiment [8]; -4.54% in experiment [9].

(Values after ChEMBL document CHEMBL3988442, “University of Dundee, Small-Polar-MMV Screening Library” (2021).)
